The text below walks through data of PubChem BioAssay (NCI).

This is part of a sample that, as a whole, favours compounds with a hit. Of some 83,000 tested, about 20% had one in any assay.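 Plates (96-well) were seeded with cells, treated with compound at one concentration, and incubated for 48 hours before percent growth was determined.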 Values without a mark were called inactive. Active and inactive are the calls of the source. The calls were made as follows: active = growth percent below 10; inactive = the rest.

Some test systems named below: SR leukemia; RPMI-8226 leukemia; OVCAR-8 ovarian; OVCAR-5 ovarian; OVCAR-4 ovarian; SK-OV-3 ovarian; IGROV1 ovarian; OVCAR-3 ovarian; HS 578T breast; NCI/ADR-RES ovarian; T-47D breast; BT-549 breast; MDA-MB-435 melanoma; SW-620 colon; MCF7 breast; HCT-116 colon; HCC-2998 colon; KM12 colon.
What all share (assay): NCI-60 one-dose screen, 48 h (100 = growth as untreated, 0 = no growth, -100 = all killed)
Settings in all cases: 10 µM unless noted

For the compound `CCOC(=O)C(Cc1ccccc1)n1c(O)c(/C=N/c2ncc(Cc3ccc(Cl)cc3Cl)s2)sc1=S` (configuration not stated), the growth with SR leukemia was 27.8%; in the assay with RPMI-8226 leukemia it was -7.55% (active); with OVCAR-8 ovarian, 2.66% (active); with OVCAR-5 ovarian it was 38.9%; in the assay on OVCAR-4 ovarian, 25.6%; in the assay on SK-OV-3 ovarian, 0.0373% (active). The growth was 37.6% with IGROV1 ovarian; 17.9% in the assay on OVCAR-3 ovarian; -3.53% (active) with HS 578T breast; 5.71% (active) in the assay on NCI/ADR-RES ovarian; -3.64% (active) in the assay on T-47D breast; -1.04% (active) in the assay on BT-549 breast. In addition, the growth in the assay on MDA-MB-435 melanoma was 17.2%; with SW-620 colon, 12%; with MCF7 breast it was 3.1% (active); in the assay with HCT-116 colon, 1.61% (active); in the assay on HCC-2998 colon, 16.5%; in the assay with KM12 colon it was 10.8%.
Consider `Cc1ccccc1C1CC(=O)c2ccccc2C1C` (configuration not stated), for which the growth in the assay with SR leukemia was 78.7%; in the assay with RPMI-8226 leukemia it was 93.8%; with OVCAR-8 ovarian, 106%; with OVCAR-5 ovarian, 97.2%; with OVCAR-4 ovarian, 101%; in the assay on SK-OV-3 ovarian, 105%. The growth in the assay with IGROV1 ovarian is 123%; in the assay on OVCAR-3 ovarian, 116%; with HS 578T breast, 98.9%; in the assay with NCI/ADR-RES ovarian it was 108%; with T-47D breast, 107%; in the assay on BT-549 breast, 131%. Further, the growth in the assay on MDA-MB-435 melanoma is 91.3%; in the assay with SW-620 colon, 99.2%; in the assay on MCF7 breast, 115%; with HCT-116 colon it was 95.3%; with HCC-2998 colon, 104%; in the assay on KM12 colon it was 107%.
For the compound `O=C(CC(=O)C(F)(F)C(F)(F)C(F)(F)F)c1cc2ccccc2o1`, the growth with SR leukemia was 101%; in the assay with RPMI-8226 leukemia it was 109%; with OVCAR-8 ovarian, 102%; with OVCAR-5 ovarian, 103%; with OVCAR-4 ovarian, 98.6%; in the assay with SK-OV-3 ovarian it was 105%. The growth in the assay on IGROV1 ovarian was 110%; with OVCAR-3 ovarian it was 106%; in the assay with HS 578T breast, 103%; with NCI/ADR-RES ovarian it was 102%; in the assay on T-47D breast it was 96%; in the assay with BT-549 breast it was 111%. The growth was 104% with MDA-MB-435 melanoma; 97.6% with SW-620 colon; 103% in the assay on MCF7 breast; 102% in the assay with HCT-116 colon; 113% in the assay on HCC-2998 colon; 104% in the assay with KM12 colon.
For `CC(C)CCC(=O)[C@@H](C)[C@H]1[C@@H](OC2OCC(O)C(O)C2NS(C)(=O)=O)C[C@H]2[C@@H]3CC=C4C[C@@H](O)CC[C@]4(C)[C@H]3CC[C@]12C` (some centres not stated), the growth was 17% in the assay on SR leukemia; -26.1% (active) with RPMI-8226 leukemia; 35.4% in the assay with OVCAR-8 ovarian; 64.5% in the assay with OVCAR-5 ovarian; 75.5% with OVCAR-4 ovarian; 0.627% (active) with SK-OV-3 ovarian. Besides, the growth was 61.2% with IGROV1 ovarian; 68.8% with OVCAR-3 ovarian; -4.14% (active) in the assay with HS 578T breast; 82.7% in the assay with NCI/ADR-RES ovarian; 43.6% with T-47D breast; 22% with BT-549 breast. In addition, the growth in the assay with MDA-MB-435 melanoma was 1.92% (active); in the assay with SW-620 colon, 11.9%; in the assay with MCF7 breast, 17.1%; in the assay on HCT-116 colon, 24.9%; in the assay with HCC-2998 colon, 67.2%; in the assay with KM12 colon, 47%.
In the case of `CN(C)c1nc(-c2ccco2)n2nc(-c3ccc(Cl)cc3)cc2n1`, the growth is 52.7% in the assay with SR leukemia; 74.8% in the assay on RPMI-8226 leukemia; 50.8% in the assay with OVCAR-8 ovarian; 90% with OVCAR-5 ovarian; -10.2% (active) with OVCAR-4 ovarian; 45.9% in the assay on SK-OV-3 ovarian. The growth is 55.8% in the assay on IGROV1 ovarian; 74.1% in the assay with OVCAR-3 ovarian; 65.1% in the assay with HS 578T breast; 69% in the assay with NCI/ADR-RES ovarian; 47.9% with T-47D breast; 86.7% with BT-549 breast. The growth is 89.6% with MDA-MB-435 melanoma; 62.7% with SW-620 colon; 68.2% in the assay with MCF7 breast; 43.4% in the assay on HCT-116 colon; 86% with HCC-2998 colon; 84.4% in the assay with KM12 colon.
`Cc1cc(-c2ccccc2)on1`: the growth was 87.3% in the assay with SR leukemia; 108% in the assay on RPMI-8226 leukemia; 106% in the assay on OVCAR-8 ovarian; 106% with OVCAR-5 ovarian; 102% with OVCAR-4 ovarian; 93.1% in the assay with SK-OV-3 ovarian. Also, the growth in the assay on IGROV1 ovarian was 98.1%; in the assay on OVCAR-3 ovarian, 112%; with HS 578T breast, 104%; with NCI/ADR-RES ovarian, 105%; in the assay on T-47D breast, 96%; in the assay on BT-549 breast, 119%. Moreover, the growth was 107% in the assay with MDA-MB-435 melanoma; 109% with SW-620 colon; 106% in the assay with MCF7 breast; 101% in the assay with HCT-116 colon; 111% with HCC-2998 colon; 106% with KM12 colon.
Regarding `COc1ccc(-c2ccc(-c3ccc(C(=N)N)s3)s2)cc1`, the growth is -40.6% (active) in the assay on SR leukemia; -57.5% (active) with RPMI-8226 leukemia; -66.9% (active) in the assay on OVCAR-8 ovarian; -92.6% (active) with OVCAR-5 ovarian; -56.4% (active) in the assay on OVCAR-4 ovarian; -88.9% (active) with SK-OV-3 ovarian. The growth was -57.2% (active) in the assay with IGROV1 ovarian; -80.8% (active) in the assay with OVCAR-3 ovarian; -56.8% (active) in the assay with HS 578T breast; -61.7% (active) in the assay on NCI/ADR-RES ovarian; -64% (active) in the assay on T-47D breast; -81.3% (active) in the assay with BT-549 breast. Moreover, the growth with MDA-MB-435 melanoma was -78.1% (active); with SW-620 colon it was -69.1% (active); in the assay with MCF7 breast it was -50.1% (active); with HCT-116 colon, -47.8% (active); in the assay on HCC-2998 colon it was -81% (active); in the assay with KM12 colon, -86.8% (active).
For the compound `CC1(C)CN(CCNc2nccc(-c3c(-c4cccc(O)c4)nc4sccn34)n2)S(=O)(=O)N1`, the growth was 17.5% in the assay with SR leukemia; 96.1% in the assay on RPMI-8226 leukemia; 103% in the assay with OVCAR-8 ovarian; 94.1% in the assay with OVCAR-5 ovarian; 70.9% in the assay on OVCAR-4 ovarian; 44.7% in the assay with SK-OV-3 ovarian. Besides, the growth in the assay on IGROV1 ovarian was 38.5%; in the assay with OVCAR-3 ovarian, 77.5%; in the assay with HS 578T breast it was 71.6%; in the assay on NCI/ADR-RES ovarian, 111%; with T-47D breast, 75.6%; in the assay with BT-549 breast it was 80.9%. Further, the growth in the assay on MDA-MB-435 melanoma was 19.9%; with SW-620 colon, 87.6%; in the assay with MCF7 breast, 70%; with HCT-116 colon, 28%; with HCC-2998 colon it was 93.4%; in the assay with KM12 colon, 76.4%.
As to `COc1ccc(CNc2c3ccccc3nc3ccccc23)cc1F`, the growth is 4.85% (active) with SR leukemia; -5.78% (active) with RPMI-8226 leukemia; 29.4% with OVCAR-8 ovarian; 36.9% in the assay on OVCAR-5 ovarian; 26.1% in the assay on OVCAR-4 ovarian; 48.1% with SK-OV-3 ovarian. Besides, the growth with IGROV1 ovarian was 15.8%; with OVCAR-3 ovarian, 52.2%; in the assay on HS 578T breast it was 45.5%; with NCI/ADR-RES ovarian, 20.8%; in the assay on T-47D breast, 35%; in the assay with BT-549 breast, 49.5%. For the same compound, the growth was 7.6% (active) with MDA-MB-435 melanoma; 16.6% in the assay on SW-620 colon; 2.34% (active) in the assay with MCF7 breast; 12.3% with HCT-116 colon; 5.83% (active) with HCC-2998 colon; 32.8% in the assay on KM12 colon.
